Consider 12 compounds from PubChem BioAssay (NCI).

SMILES strings stand for the structures. About 79,000 compounds went through this panel and 15% of them were active in at least one assay; those are over-represented in the sample as a whole. Values without a mark were called inactive. Active and inactive are the calls of the source. No stated cut-off is given here; in the data, active means growth inhibition above about 70%; inactive means the rest.

Test [1] in a line: NCI Yeast Anticancer Drug Screen. Data for the rad50 strain (AID 155).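 Further: 0% = growth of vehicle-only cultures of the same strain.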 To be noted: S. cerevisiae rad50 strain growth inhibition, active compounds read high. Put shortly: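 Cells are treated with compound, grown, and their growth is then scored against vehicle-only cultures of the same repair-deficient yeast strain.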
Test [2] is described as follows: NCI Yeast Anticancer Drug Screen. Data for the mec2-1 strain (AID 157). The following applies: S. cerevisiae mec2-1 strain, active compounds read high. Put shortly:
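Growth inhibition is read against vehicle-treated controls after compound exposure of the mec2-1 yeast strain, which is defective in DNA damage repair or cell cycle control.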

Test [3] is described as follows: NCI Yeast Anticancer Drug Screen. Data for the sgs1 mgt1 strain (AID 161).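 Further: 0% = growth of cultures given vehicle only.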 The following applies: S. cerevisiae sgs1 mgt1 strain, active compounds read high. In a few lines:
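Compounds are added to genetically altered yeast, and growth is compared with cultures given vehicle alone to give percent inhibition.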

Test [4] is described as follows: NCI Yeast Anticancer Drug Screen. Data for the cln2 rad14 strain (AID 165).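 Further: 0% = growth equal to vehicle treated cultures.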 To be noted: S. cerevisiae cln2 rad14 strain, active compounds read high. In a few lines:
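Growth inhibition, relative to vehicle-treated controls, is the read-out. The test organism is a yeast strain with defined genetic alterations, cln2 rad14.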

Test [5] can be described thus: NCI Yeast Anticancer Drug Screen. Data for the bub3 strain (AID 167). The following applies: S. cerevisiae bub3 mutant strain, active compounds read high. Put shortly: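 Part of a panel of yeast mutants defective in DNA damage repair or cell cycle regulation. Each strain is grown with compound, and inhibition is calculated relative to solvent-treated cultures.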
A short description of test [6]: NCI Yeast Anticancer Drug Screen. Data for the mlh1 rad18 strain (AID 175). To be noted: S. cerevisiae mlh1 rad18 strain growth inhibition, active compounds read high. In a few lines:
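Cells of a genetically altered yeast strain, deficient in DNA damage repair, were treated with compound. Their growth was then compared with that of vehicle-treated cultures to give inhibition.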

The mark [7] stands for this setting: at 5.0 µM (retest, dose inferred, filed as 0.5).
Setting [8] is: at 50.0 µM (retest, dose inferred, filed as 5.0).

As to `O=C(CBr)OCC(O)CCl` (configuration not stated), the growth inhibition in test [1] (setting [7]) is 92% (active); in test [1] (setting [8]), 99% (active); in test [2] (setting [7]) it was 70% (active); in test [2] (setting [8]), 100% (active); in test [3] (setting [7]), 96% (active); in test [3] (setting [8]), 100% (active). For the same compound, the growth inhibition in test [4] (setting [7]) is 49%; in test [4] (setting [8]) it was 99% (active); in test [5] (setting [7]) it was 79% (active); in test [5] (setting [8]), 100% (active); in test [6] (setting [7]), 47%; in test [6] (setting [8]) it was 99% (active).
For `O=S(=O)(CCBr)CCBr`, the growth inhibition in test [1] (setting [7]) is 51%; in test [1] (setting [8]), 68%; in test [1] (at 50.0 µM), 88.3% (active); in test [3] (setting [7]), 66%; in test [3] (setting [8]), 89% (active); in test [3] (at 50.0 µM) it was 88.4% (active). The growth inhibition in test [4] (setting [7]) was 92% (active); in test [4] (setting [8]), 93% (active); in test [4] (at 50.0 µM), 41.9%; in test [5] (setting [7]), 80% (active); in test [5] (setting [8]), 94% (active); in test [5] (at 50.0 µM) it was 83.2% (active). Further, the growth inhibition in test [6] (setting [7]) is 33%; in test [6] (setting [8]), 57%; in test [6] (at 50.0 µM), 85.2% (active).
For the compound `C[CH2][Sn]([CH2]C)([CH2]C)[CH2]C`, the growth inhibition in test [1] (setting [7]) is 6%; in test [1] (setting [8]), 54%; in test [2] (setting [7]), 3%; in test [2] (setting [8]) it was 22%; in test [3] (setting [7]), -3%; in test [3] (setting [8]), 58%. The growth inhibition in test [4] (setting [7]) is -6%; in test [4] (setting [8]), 12%; in test [5] (setting [7]), 0%; in test [5] (setting [8]), 35%; in test [6] (setting [7]), -8%; in test [6] (setting [8]), 44%.
On to `O=[N+]([O-])/C=C/c1cccc([N+](=O)[O-])c1`, for which the growth inhibition in test [1] (setting [7]) was 98% (active); in test [1] (setting [8]), 99% (active); in test [2] (setting [7]) it was 99% (active); in test [2] (setting [8]) it was 100% (active); in test [3] (setting [7]), 100% (active); in test [3] (setting [8]), 100% (active). For the same compound, the growth inhibition in test [4] (setting [7]) was 35%; in test [4] (setting [8]), 99% (active); in test [5] (setting [7]), 97% (active); in test [5] (setting [8]), 100% (active); in test [6] (setting [7]), -9%; in test [6] (setting [8]), 99% (active).
As to `COc1cc(/C=C/[N+](=O)[O-])cc(OC)c1OC`, the growth inhibition was 34% in test [1] (setting [7]); 99% (active) in test [1] (setting [8]); 22% in test [2] (setting [7]); 99% (active) in test [2] (setting [8]); 48% in test [3] (setting [7]); 100% (active) in test [3] (setting [8]). Besides, the growth inhibition in test [5] (setting [7]) was 19%; in test [5] (setting [8]) it was 100% (active); in test [6] (setting [7]), -8%; in test [6] (setting [8]), 99% (active).
As for `CC/C(=C\c1ccc(Cl)c(Cl)c1)[N+](=O)[O-]`, the growth inhibition is 97% (active) in test [1] (setting [7]); 99% (active) in test [1] (setting [8]); 52% in test [2] (setting [7]); 100% (active) in test [2] (setting [8]); 99% (active) in test [3] (setting [7]); 100% (active) in test [3] (setting [8]). The growth inhibition was 13% in test [4] (setting [7]); 99% (active) in test [4] (setting [8]); 60% in test [5] (setting [7]); 99% (active) in test [5] (setting [8]); 14% in test [6] (setting [7]); 99% (active) in test [6] (setting [8]).
Consider `Cc1ccc(NCc2ccccc2)cc1[As](=O)(O)O`, for which the growth inhibition is -1% in test [1] (setting [7]); 97% (active) in test [1] (setting [8]); 47% in test [1] (at 50.0 µM); -4% in test [3] (setting [7]); 67% in test [3] (setting [8]); 8.3% in test [3] (at 50.0 µM). Besides, the growth inhibition in test [4] (setting [7]) was -5%; in test [4] (setting [8]) it was 94% (active); in test [4] (at 50.0 µM), -16.8%; in test [5] (setting [7]), -2%; in test [5] (setting [8]), 99% (active); in test [5] (at 50.0 µM) it was 41.5%. Besides, the values for the growth inhibition in test [6] (setting [7]), in test [6] (setting [8]) and in test [6] (at 50.0 µM) were -1%, 99% (active) and 66.3%, respectively.
Take `O=C([O][Hg][CH2]C1COC([CH2][Hg][O]C(=O)c2ccccc2)CO1)c1ccccc1` (configuration not stated): the growth inhibition in test [1] (setting [7]) was 98% (active); in test [1] (setting [8]), 98% (active); in test [2] (setting [7]), 99% (active); in test [2] (setting [8]), 99% (active); in test [3] (setting [7]) it was 99% (active); in test [3] (setting [8]) it was 99% (active). Besides, the growth inhibition in test [3] (at 50.0 µM) was 89.5% (active); in test [4] (setting [7]), 97% (active); in test [4] (setting [8]) it was 98% (active); in test [4] (at 50.0 µM), 90.6% (active); in test [5] (setting [7]), 100% (active); in test [5] (setting [8]), 99% (active). Further, the growth inhibition in test [5] (at 50.0 µM) was 89.7% (active); in test [6] (setting [7]), 98% (active); in test [6] (setting [8]), 98% (active).
Turning to `CCSc1nc(=[N+]2CCCC2)ss1`, the growth inhibition in test [1] (setting [7]) was 33%; in test [1] (setting [8]), 99% (active); in test [1] (at 50.0 µM), 98.5% (active); in test [3] (setting [7]), 36%; in test [3] (setting [8]), 99% (active); in test [3] (at 50.0 µM), 98.8% (active). In addition, the growth inhibition was 29% in test [4] (setting [7]); 100% (active) in test [4] (setting [8]); 81.7% (active) in test [4] (at 50.0 µM); 17% in test [5] (setting [7]); 100% (active) in test [5] (setting [8]); 89.3% (active) in test [5] (at 50.0 µM). Further, the growth inhibition in test [6] (setting [7]) was 44%; in test [6] (setting [8]), 99% (active); in test [6] (at 50.0 µM), 97% (active).
Regarding `CC/C(=C\c1ccccc1)[N+](=O)[O-]`, the growth inhibition in test [1] (setting [7]) is 64%; in test [1] (setting [8]) it was 99% (active); in test [2] (setting [7]), 11%; in test [2] (setting [8]) it was 100% (active); in test [3] (setting [7]) it was 25%; in test [3] (setting [8]), 100% (active). Besides, the growth inhibition was 28% in test [5] (setting [7]), 100% (active) in test [5] (setting [8]), -13% in test [6] (setting [7]) and 98% (active) in test [6] (setting [8]).
For the compound `O=[n+]1c2ccccc2n([O-])c2ccccc21`, the growth inhibition in test [1] (setting [7]) is 93% (active); in test [1] (setting [8]) it was 98% (active); in test [2] (setting [7]), 22%; in test [2] (setting [8]), 99% (active); in test [3] (setting [7]) it was 61%; in test [3] (setting [8]), 99% (active). Further, the growth inhibition is 18% in test [4] (setting [7]); 98% (active) in test [4] (setting [8]); 0% in test [5] (setting [7]); 99% (active) in test [5] (setting [8]); 79% (active) in test [6] (setting [7]); 98% (active) in test [6] (setting [8]).
With `O=[N+]([O-])/C=C/c1ccc([N+](=O)[O-])cc1`, the growth inhibition in test [1] (setting [7]) was 96% (active); in test [1] (setting [8]), 99% (active); in test [2] (setting [7]), 81% (active); in test [2] (setting [8]), 100% (active); in test [3] (setting [7]), 99% (active); in test [3] (setting [8]) it was 100% (active). The growth inhibition was 31% in test [4] (setting [7]); 99% (active) in test [4] (setting [8]); 94% (active) in test [5] (setting [7]); 100% (active) in test [5] (setting [8]); 15% in test [6] (setting [7]); 99% (active) in test [6] (setting [8]).
